Where “and” joins values, the source holds several entries; their conditions need not be identical. Equal entries are not always repeated. Out of some 390,000 compounds screened, about 4,700 (1.2%) were called active. Entries that show only a call come without a potency. Inconclusive results (about 4%) are left out. The sample holds actives, similar compounds and a random draw of the others, so the mix is not that of the screen. Calls come from the whole dose curve; as a rule, active = well fitted inhibition curve with a large enough effect; inconclusive = small, poorly fitted or top-dose-only effect, or another doubt; inactive = no such curve, though single readings can be large or run the other way. A structure can be active in one record and inactive in another.
Potency is the fitted concentration of half-maximal effect.

Sequence of DNA polymerase eta (Homo sapiens) (Q9Y253 whole entry, looked up): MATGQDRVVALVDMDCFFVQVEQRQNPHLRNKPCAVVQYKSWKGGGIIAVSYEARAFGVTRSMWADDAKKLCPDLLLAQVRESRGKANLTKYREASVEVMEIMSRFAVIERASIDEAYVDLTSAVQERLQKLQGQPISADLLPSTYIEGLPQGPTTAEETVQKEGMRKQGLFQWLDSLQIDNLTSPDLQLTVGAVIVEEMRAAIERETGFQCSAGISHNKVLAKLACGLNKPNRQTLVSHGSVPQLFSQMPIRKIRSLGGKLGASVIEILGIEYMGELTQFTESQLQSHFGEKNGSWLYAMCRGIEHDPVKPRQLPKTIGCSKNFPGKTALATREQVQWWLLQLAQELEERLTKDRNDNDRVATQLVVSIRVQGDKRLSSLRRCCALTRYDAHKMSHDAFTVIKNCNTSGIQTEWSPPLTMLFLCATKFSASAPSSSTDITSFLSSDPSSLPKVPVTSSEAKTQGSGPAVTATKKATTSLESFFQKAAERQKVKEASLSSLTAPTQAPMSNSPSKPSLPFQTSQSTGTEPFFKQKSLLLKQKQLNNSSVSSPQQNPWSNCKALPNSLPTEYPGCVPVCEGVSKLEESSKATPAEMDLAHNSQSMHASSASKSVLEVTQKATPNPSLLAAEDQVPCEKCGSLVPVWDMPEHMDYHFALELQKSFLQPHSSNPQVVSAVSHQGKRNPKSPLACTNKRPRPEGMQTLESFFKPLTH

The assay addresses DNA polymerase eta (Homo sapiens) (UniProt Q9Y253). Put plainly: qHTS for Inhibitors of Polymerase Eta. Conditions: recombinant Pol eta, fluorescent DNA replication assay; series mostly up to 114 µM. The method in brief:
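Pol eta at 10 nM preincubated with compounds 15 min at room temperature; reaction started with fluorescent substrate (50 nM final) and read kinetically at 0 and 10 min.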
A general note: Quantitative high-throughput screening tests each substance at several concentrations.
On to `O=C(O)C1=C[C@H](c2cccs2)C[C@H](OCCCCO)O1`, for which the Potency entry is “inactive”.

`CCOC(=O)c1ccc(NC(=O)CCn2cnnn2)cc1`: the Potency result was “inactive”.

Consider `Cc1ccc(OCC(=O)OCc2cc(=O)n3nc(C4CC4)sc3n2)cc1`, for which the Potency entry was “inactive”.

For the compound `O=C1Nc2ccc([N+](=O)[O-])cc2C1=Nc1cccc(CO)c1`, the Potency was 20 µM (active).

Turning to `CC(=O)OC1=C(C(C)=O)N(Cc2ccccc2)S(=O)(=O)c2ccccc21`, the Potency entry is “inactive”.

In the case of `CCOc1ccc(C(=O)Nc2ccc3nc4c(c(Nc5ccccc5OC)c3c2)CCCC4)cc1`, the Potency entry is “inactive”.

With `COc1ccc(Cl)cc1NC(=O)CCS(=O)(=O)c1ccc(Br)cc1`, the Potency is 20 µM (active).

As for `O=C(O)c1cccc2c1C(=O)N(C1CCCCC1)C2`, the Potency was 31.6 µM (active).

In the case of `Cc1ccc(NC(=O)CN2C(=O)CC(C)Sc3ccccc32)c(C)c1` (stereo unspecified), the Potency result is “inactive”.

With `CN(C(=O)CSc1nnc(NC(=O)Nc2ccccc2)s1)c1ccccc1`, the Potency entry was “inactive”.

In the case of `Cc1cc2ccccc2n1CCNC(=O)c1ccc(F)cc1`, the Potency result was “inactive”.

`C/C=C(\C)C(=O)N1CC2(CC(c3cccc(NC(=O)CCCCC)c3)=NO2)C[C@@H]1C(N)=O` (stereo partly specified): the Potency entry is “inactive”.

Regarding `COc1cccc(NC(=O)c2ccc3nc(CCc4ccccc4)oc3c2)c1`, the Potency result was “inactive”.

Regarding `C=CC1C(OC2OC(CO)C(O)C(O)C2O)OC=C(C(=O)OC)C1CC1CC(=O)CC(CC(=O)CCc2ccc(O)cc2)O1` (stereo unspecified), the Potency result was “inactive”.

Consider `COc1ccc(CNC(=O)CSc2n[nH]c(-c3ccc(F)cc3)n2)cc1`, for which the Potency entry is “inactive”.

With `COc1cc(/C=C2/C(=O)NN(c3ccc(F)cc3)C2=O)cc([N+](=O)[O-])c1O`, the Potency was 44.7 µM (active).

For the compound `COc1cc(NC(=O)CCn2nc(C)cc2C)cc(OC)c1OC`, the Potency result was “inactive”.

Consider `COc1ccc(Br)cc1CNC(=O)c1cc(=O)[nH]c2ccc(S(=O)(=O)N3CCCC3)cc12`, for which the Potency entry is “inactive”.

With `CCOc1ccc(CNC(=O)CCc2c(C)nn(-c3ccc(N4CCCCC4)nn3)c2C)cc1`, the Potency entry is “inactive”.

Turning to `CC1=C(C)C(=O)OC(C(C)C2CCC3C4CC=C5CC(OC6OC(COC7OC(CO)C(O)C(O)C7O)C(O)C(O)C6O)CC(O)C5(C)C4CCC23C)C1` (stereo unspecified), the Potency result is “inactive”.

For the compound `CC(=O)N(C1=C(Cl)C(=O)c2ccccc2C1=O)c1ccc(C(=O)O)cc1`, the Potency is 20 µM (active).

Consider `CO/N=C(\C(=O)N[C@@H]1C(=O)N2C(C(=O)O)=C(COC(C)=O)CS[C@H]12)c1csc(N)n1` (stereo in doubt), for which the Potency entry was “inactive and 20 µM (active) and 28.2 µM (active)”.

For the compound `O=C(CSC1=Nc2ccccc2C2=NC(CC(=O)NCc3ccco3)C(=O)N12)NCc1ccco1` (stereo unspecified), the Potency was 15.8 µM (active).

`Cc1ccccc1C(=O)N1CCC(C(=O)Oc2ccc(C#N)cc2)CC1`: the Potency entry was “inactive”.

For the compound `O=C(CCc1nc(CN2CCN(S(=O)(=O)c3ccc(F)cc3)CC2)no1)N1CCCCC1`, the Potency entry is “inactive”.

With `COc1ccc(CNc2nc(-c3ccc(Cl)cc3)nn2C(=O)c2ccccc2)cc1`, the Potency entry is “inactive”.

For the compound `NC(=O)[C@H]1CC2(CC(c3cccc(NC(=O)[C@H]4CCC(=O)N4)c3)=NO2)CN1C(=O)c1ccccc1C(=O)c1ccccc1` (stereo partly specified), the Potency entry was “inactive”.

For `COc1ccc(NC(=O)/C(C#N)=C\c2cc(OC)c(OCc3ccc(C(=O)O)cc3)cc2Br)cc1`, the Potency was 50.1 µM (active).

As to `COc1ccc(N(C)C(=O)C2CCN(S(=O)(=O)c3cc(Br)cc4c3N(C(C)=O)CC4)CC2)cc1`, the Potency entry is “inactive”.

Turning to `CCN1C(=O)c2ccccc2Sc2ccc(NC(=O)Cc3ccc(OC)cc3)cc21`, the Potency entry was “inactive”.

For the compound `COc1ccc(/C=C/c2noc(-c3ccccc3O)n2)cc1OC`, the Potency result is “inactive”.

On to `CS(=O)(=O)c1ccc2c(c1)SC1=NC(=O)/C(=C/c3ccco3)C(=N)N12`, for which the Potency was 3.16 µM (active).

On to `COc1ccc(Nc2ncc3c(n2)CCN(C(=O)OC(C)(C)C)C3)cc1`, for which the Potency result was “inactive”.

As for `O=C(COC(=O)c1ccc(Br)o1)NC12CC3CC(CC(C3)C1)C2`, the Potency result is “inactive”.

Consider `Cc1cccc(NC(=O)CSc2nc3c(oc4ccccc43)c(=O)n2-c2ccc(F)cc2)c1`, for which the Potency entry was “inactive”.

For the compound `CCOc1cc(-c2nnc(SCC(=O)NC3CCCCC3)nc2-c2ccc(OC)c(OCC)c2)ccc1OC`, the Potency entry is “inactive”.

Consider `Cc1ccc(CNC(=O)c2c(O)nc3c(C)cccn3c2=O)cc1`, for which the Potency entry is “inactive”.

On to `N#Cc1ccc(C2=CC(=O)C[C@H](c3ccc(Cl)cc3)C2)cc1`, for which the Potency result is “inactive”.

As for `COc1ccc(S(=O)(=O)/N=C2\C=C(NS(=O)(=O)c3ccccc3)C(=O)c3ccccc32)cc1`, the Potency is 22.4 µM (active).

Consider `COc1ccc(OC)c(NC(=O)C2CCN(S(=O)(=O)c3ccc(C)cc3)CC2)c1`, for which the Potency entry was “inactive”.

As for `CCCn1c2ccccc2c2cnn(CC(=O)NCC3CCN(Cc4ccc(C)cc4)CC3)c(=O)c21`, the Potency entry was “inactive”.

In the case of `Oc1ccccc1-c1nc(/C=C/c2ccc(F)cc2)no1`, the Potency result is “inactive”.

As for `COc1cccc(CNS(=O)(=O)c2ccc3c(c2)CC(C)N3C(=O)C2CCC2)c1` (stereo unspecified), the Potency entry was “inactive”.

For the compound `CC(/C=C/C1(O)C(C)CC(=O)CC1(C)C)OC1OC(CO)C(O)C(O)C1O` (stereo unspecified), the Potency is 31.6 µM (active).

For the compound `O=C(Nc1nnc(S(=O)(=O)N2CCOCC2)s1)c1cccc(Br)c1`, the Potency result was “inactive”.

Regarding `CCCCN(CC)CCCNC(=O)Cn1ncc2c([nH]c3ccc(C)cc32)c1=O`, the Potency entry was “inactive”.

In the case of `O=C1COc2c1ccc(O)c2O`, the Potency is 22.4 µM (active).

For the compound `Cc1ccc(CNC(=O)C2CCN(S(=O)(=O)c3ccc4nc5c(c(C(=O)O)c4c3)CC(C)CC5)CC2)cc1` (stereo unspecified), the Potency result was “inactive”.

For the compound `O=C(CSCc1ccc([N+](=O)[O-])cc1)NCCSCc1ccccc1`, the Potency entry was “inactive”.

On to `CCOC(=O)c1ccc(N2C(=O)c3n[nH]c(-c4ccco4)c3C2c2ccc(O)cc2)cc1` (stereo unspecified), for which the Potency result was “inactive”.

For `COc1cc(CNCCSc2nnnn2C)ccc1OCc1ccc(Cl)cc1Cl`, the Potency entry was “inactive”.

Turning to `COCCSc1nnc(NC(=O)c2cc(OC)c(OC)cc2[N+](=O)[O-])s1`, the Potency result is “inactive”.

Turning to `Cc1sc(C2C(C#N)=C(N)N(c3cccc(Cl)c3)C3=C2C(=O)CCC3)cc1CN1CCOCC1` (stereo unspecified), the Potency result was “inactive”.

Turning to `Cc1ccc(Nc2c(-c3ccc(C)cc3)nc3cnccn23)cc1`, the Potency result is “inactive”.

On to `COC(=O)c1ccc(NC(=O)c2cnn(-c3ccc(Cl)cc3)c2C2CCN(C(=O)OC(C)(C)C)CC2)cc1`, for which the Potency result was “inactive”.

`Cc1ccc(NS(=O)(=O)c2ccc3c(c2)n(C)c(=O)c(=O)n3C)c(C)c1`: the Potency entry was “inactive”.

For the origin of these results see PubChem BioAssay AID588591 (National Center for Advancing Translational Sciences (NCATS), 2011).
